From PubChem BioAssay (Tox21)
Results filed as inconclusive are left out. Entries that show only a call come without a potency. Calls of active or inactive are those of the source. Calls follow the shape of the dose curve; as a rule, active = well fitted cell-killing curve with a large enough effect in the repeat runs; inconclusive = weak or mixed curves, or effect the other way; inactive = flat fitted curve, though single readings scatter.

experiment: qHTS assay to identify small molecule antagonists of the retinoid acid receptor (RAR) signaling pathway - cell viability counter screen (AID 1159551); details: C3RL4 cells viability, ATP luminescence (CellTiter-Glo), 6 h; series mostly up to 92.4 µM; also: nearly all actives have a fitted effect of over 35% in size
Excerpt: U.S. Tox21 Program National Center for Advancing Translational Sciences [NCATS] NIH Chemical Genomics Center [NCGC] U.S. Environmental Protection Agency [EPA] National Institutes of Environmental Health Sciences [NIEHS] National Toxicology Program [NTP] U.S. Food and Drug Administration [FDA] Tox21 Assay Overview: All-trans Retinoic acid (atRA) is the potent natural metabolite of retinol and plays an important role in normal embryonic development and maintenance of cellular phenotype in adult animals. atRA is the activating ligand for the retinoic acid receptors (RARs) which form heterodimers with retinoid X receptors (RXRs) on the retinoic acid response element (RARE). Through activation of the RAR/RXRs nuclear receptors, atRA regulates the transcription of a large number of protein-coding genes and regulatory RNAs. Intracellular levels of atRA are controlled by the retinol signaling pathway (RSP) that regulates the biosynthesis and catabolism of atRA to maintain physiological levels. Chemicals that interfere with the RSP can cause abnormal intracellular levels of atRA and therefore are potential developmental toxicants. To assess compounds for the potential adverse effect on embryonic development through interfering with retinol signaling, a cell-based RARE luciferase reporter gene assay was used. C3RL4 cell line (OARSA/CFSAN/FDA, Laurel, MD) was used to screen Tox21 10K compound library for identifying inhibitors of the RSP. Also cytotoxicity was assessed by determining the viability of cells based on the quantitation of ATP.
Tox21 Assay Protocol Summary: C3RL4 cells were seeded at 1,000/well in 4 uL of assay medium into white solid 1,536-well tissue culture plates (Greiner Bio-One North America Inc. Monroe, NC) using a Multidrop Combi (Thermo Scientific, Waltham, MA) dispenser. After incubation at 37 C and 5% CO2 for an overnight, 23 nL of compounds dissolved in DMSO, positive control or DMSO only were transferred by a Pintool station (Kalypsys, San Diego, CA). One ul of 1 uM (final concentration) of Retinol was added right after the compound addition by using a Flying Reagent Dispenser (FRD) (Aurora Discovery, San Diego, CA). After 6 hr incubation at 37 C and 5% CO2, 5 uL of CellTiter-Glo reagent (Promega Corporation, Madison, WI) was added to each assay plate using an FRD. Luminescence was quantified on a ViewLux plate reader (PerkinElmer, Waltham, MA) after 30 min incubation at room temperature.

| Compound | Potency |
| --- | --- |
| O=C1NC(=O)C(=O)C(=O)N1 | inactive |
| CCCCCCCCCCCCCCCl | inactive |
| CCCCC(CC)CO[N+](=O)[O-] (stereo not given) | inactive |
| O=C(O)c1ccc(=O)[nH]c1 | inactive |
| C[N+](C)(C)CCOC(=O)C(O)(c1ccccc1)c1ccccc1 | inactive |
| CC(C)(C)OOC(C)(C)CCC(C)(C)OOC(C)(C)C | inactive |
| CC(Cc1ccccc1)NCc1ccccc1Cl (stereo not given) | inactive |
| Clc1ccc(Cl)c(Cl)c1 | inactive |
| CCOP(=S)(S)OCC | inactive |
| CC1(C)CC(=O)CC(C)(C)N1[O] | inactive |
| O=C(CCl)CCl | inactive |
| CCCBr | inactive |
| NNCCO | inactive |
| C[C@H]1O[C@H](OC2[C@@H](O)[C@@H](O)C(O)[C@H](O)[C@H]2O)[C@@H](N)C[C@@H]1N=C(N)C(=O)O (stereo not given in full) | inactive |
| CC(C)(c1ccccc1)c1cc(-n2nc3ccccc3n2)c(O)c(C(C)(C)c2ccccc2)c1 | inactive |
| COC1CC(=C(c2cccs2)c2cccs2)C[N+](C)(C)C1 (stereo not given) | inactive |
| O=C=NC1CCCCC1 | inactive |
| Nc1ccc2c(c1)Cc1ccccc1-2 | inactive |
| O=S(=O)(Cl)Cl | inactive |
| CCCCCCCCP(=O)(O)O | inactive |

| Compound | Potency |
| --- | --- |
| O=CC=O | inactive |
| CCCC[N+]1(C)[C@@H]2CC(OC(=O)[C@H](CO)c3ccccc3)C[C@H]1[C@@H]1O[C@@H]12 (stereo not given in full) | inactive |
| O=C(NCNC(=O)NC1C(=O)NC(=O)N1CO)NC1C(=O)NC(=O)N1CO (stereo not given) | inactive |
| CCCCCBr | inactive |
| CCNC(=O)NC(=O)/C(C#N)=N/OC | inactive |
| O=P(OCC(Br)CBr)(OCC(Br)CBr)OCC(Br)CBr (stereo not given) | inactive |
| O=C(O)C(F)(F)C(F)(F)C(F)(F)C(F)(F)C(F)(F)C(F)(F)C(F)(F)C(F)(F)F | inactive |
| CCC1(CC)C(=O)NC(=O)NC1=O | inactive |
| CCCCC1C(=O)NC(=O)N(C2CCCCC2)C1=O (stereo not given) | inactive |
| O=C(O)C(Cl)(Cl)Br | inactive |
| CN(C)N | inactive |
| CN1CC[C@]23c4c5ccc(O)c4O[C@H]2[C@@H](O)CC[C@H]3[C@H]1C5 | inactive |
| CCOP(=S)(OCC)SCSc1cc(Cl)ccc1Cl | inactive |
| N#CC(C#N)=C(C#N)C#N | inactive |
| CC[N+]1(C)CCCC(OC(=O)C(O)(c2ccccc2)c2ccccc2)C1 (stereo not given) | inactive |
| Oc1cccc(Cl)c1 | inactive |
| CCOC(=O)c1cn2nc(OP(=S)(OCC)OCC)cc2nc1C | inactive |
| C=CC(C)(CCC=C(C)C)OC(=O)c1ccccc1N (stereo not given) | inactive |
| Nc1ccccc1C(=O)OCC(O)CO (stereo not given) | inactive |
| Clc1ccccc1 | inactive |
